Screening results: PubChem BioAssay, National Center for Advancing Translational Sciences (NCATS)
The list is not random: actives were taken first. Their share in the collection is about 3%.
OvCa metastasis = Primary qHTS assay for Inhibitors of ovarian cancer metastasis using an organotypic tumor microenvironment (TME) model; AID 1963576, 2024; 0.1% of 46,000 active; Potency, µM (doses to about 45.8 µM), for inactives: top-dose activity change, negative = inhibition, usual class: inhibitors; SKOV3ip1-GFP adhesion/invasion on 3D omental model, fluorescence;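 note: plate controls were DMSO wells for no effect and tomatine positive control wells for full effect; nearly all actives have a fitted effect of over 65% in size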
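Primary human omental fibroblast/mesothelial 3D culture pre-formed 48 h. SKOV3ip1-GFP cells added with compounds (0.36-46 umol/L), incubated 2 h RT/16 h 37 C, fixed; GFP cells quantified at 488/509 nm.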
p53null 32C kill = qHTS Screen for Compounds that Selectively Target Cancer Cells with p53 Mutations: Cytotoxicity of p53 Null Cells at the Permissive Temperature. H1299-neo p53 null cells, ATP luminescence, 24 h, 32C. AID 903, 2007. Potency, µM (series often up to 46.1 µM), for the others: at the highest dose activity change, negative = cytotoxicity, hits mostly cytotoxic. 0.62% of 55,000 active;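 note: 0% = DMSO only and -100% = full killing by 100 µM tamoxifen; nearly all actives have a fitted effect of over 55% in size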
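AC50 values derive from Hill modelling of qHTS concentration-response data (up to 46 uM) in H1299-neo cells. Cells were treated 24 h at 32C following overnight attachment at 37C; viability was read as cellular ATP.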
p53null 39C tox = qHTS Screen for Compounds that Selectively Target Cancer Cells with p53 Mutations: Cytotoxicity of p53 Null Cells at the Nonpermissive Temperature | H1299 p53-null (neo) cells, 39C, ATPlite viability, 24 h | Potency, µM (top dose mostly 46.1 µM), without a hit: at the highest dose activity, negative = cell killing, usual class: cytotoxic | AID 904, 2007 | 0.97% of 55,000 active;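 note: 0% = DMSO only and -100% = full killing by 100 µM tamoxifen; nearly all actives have a fitted effect of over 50% in size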
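Concentration-response (up to 46 uM) was run for 24 h at the nonpermissive 39C on H1299-p53A138V or H1299-neo cells. ATP content was measured with ATPlite luminescence. AC50 values were Hill-modeled after normalizing between DMSO and 100 uM tamoxifen killing.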
S16 viability = Cell viability qHTS assay in S16 Pmp22-F2sN cells; Potency, µM (doses to about 57.5 µM), inactives show at the highest dose activity change, negative = cytotoxicity, actives largely listed as cytotoxic; 0.48% of 43,000 active; AID 1508642, 2021; S16 Pmp22-F2sN Schwann cells viability, CellTiter-Glo, 24 h; note: nearly all actives have a fitted effect of over 65% in size
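Used to flag compounds lowering reporter output through toxicity, this quantitative HTS measures ATP-based CellTiter-Glo luminescence in S16 Pmp22-F2sN Schwann cells after 24 h compound exposure at 37C.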
pS6 MEF inh = Acumen qHTS Assay for Inhibitors of the mTORC1 Signaling Pathway in MEF (Tsc2-/-, p53-/-) Cells: Sytravon; Tsc2-/- p53-/- MEF, phospho-rpS6 immunofluorescence/PI, 24 h; Potency, µM (series often up to 38.3 µM), without a hit: at the top dose activity change, negative = inhibition, usual class: inhibitors; AID 493208, 2011; 0.78% of 44,000 active;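 note: plate controls were DMSO for no effect and rapamycin for full effect; nearly all actives have a fitted effect of over 50% in size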
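Compounds act on Tsc2-/-, p53-/- fibroblasts carrying an empty vector for 24 h before fixation and dual staining for phospho-S6 and DNA (propidium iodide). Values are percentages of cells above a rapamycin-defined pS6/PI threshold.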
PMP22 txn = Cell-based coincidence reporter assay to measure PMP22 gene transcription in S16 Pmp22-F2sN cells - Primary screen; S16 Pmp22-F2sN Schwann cells (luciferase reporters placed in the Pmp22 gene), FLuc/NLuc coincidence luminescence, 24 h; Potency, µM (top dose mostly 57.5 µM), for inactives: at the highest dose activity change, negative = inhibition, most hits filed as inhibitors; 2% of 43,000 active; AID 1508649, 2021; active = clear falling dose curves in both reporters; inconclusive = both reporters move, but less clearly or upward; inactive = either reporter flat; the % is the NLuc reporter signal
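Reporter cells (S16 Pmp22-F2sN, 500–1,000 per well) exposed to compounds for 24 h, 37C, 5% CO2; lysis with FLuc read after 10 min, then Stop&Glo and NLuc read after 10 min.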
Active calls of the source: *; i = inactive; ? = inconclusive; . = no result shown; [ ] = another dose, or the depositor's remark. Unless noted, calls come from the whole dose curve; as a rule, active = well fitted curve in the direction sought with a large enough effect; inconclusive = small, poorly fitted or top-dose-only effect, or another doubt; inactive = no such curve, though single readings can be large; an effect the other way counts as inactive or inconclusive. Unless noted, % is set by controls: 0 for no effect and ±100 for the full control effect; potency is the fitted concentration of half-maximal effect.

SMILES | OvCa metastasis | p53null 32C kill | p53null 39C tox | S16 viability | pS6 MEF inh | PMP22 txn
COc1cc(O)ccc1-c1nc2ccc(Br)cn2c1Nc1ccccc1C | ? | ? | 20µM* | 2% | -11% | ?
CC(C)OCc1cc(CN2CCN(c3cccc(C(F)(F)F)c3)CC2)c(O)c2ncccc12 | -5% | ? | 0.5µM* | ? | ? | 6.5µM*
C[C@H](O)[C@@H]1C(=O)N2C(C(=O)O)=C(S[C@@H]3CN[C@H](CNS(N)(=O)=O)C3)[C@@H](C)[C@@H]12 | 19% | . | . | . | . | .
CC(C)(F)C[C@H](N[C@@H](c1ccc(-c2ccc(S(C)(=O)=O)cc2)cc1)C(F)(F)F)C(=O)NC1(C#N)CC1 | -8% | . | . | . | . | .
CCOc1ccc(S(=O)(=O)Nc2nc3ccccc3nc2Nc2ccc(OC)cc2)cc1 | -4% | 9% | 15% | -1% | 6% | -10%
Cc1cccc(NC(=O)CSc2nc3c(sc4ccccc43)c(=O)n2CCCC(=O)NC2CCCC2)c1 | -5% | -7% | -4% | 8% | -11% | -29%
COc1cc(NC(=O)CSc2ccc(-c3ccccn3)nn2)cc(OC)c1 | i | -28% | ? | -27% | 13µM* | ?
CCOC(=O)c1ccc(N2C(=O)c3n[nH]c(C)c3C2c2ccc(CC)cc2)cc1 (centres undefined) | i | 8% | 10% | 25% | 7% | 0%
O=C(Nc1cccc2cccnc12)c1cccc2ccccc12 | -13% | -23% | -8% | 2% | -5% | ?
COc1ccc(C[C@@H](C)[C@@H](C)Cc2ccc(OC)c(OC)c2)cc1OC | 16% | . | . | . | . | .
CCOc1cc(CNCCSc2nnnn2C)ccc1OCc1ccc(Cl)cc1Cl | ? | ? | 16µM* | ? | ? | ?
NC(=O)Nc1cc(-c2cccc(F)c2)sc1C(=O)N[C@H]1CCCNC1 | -21% | . | . | . | . | .
CCOc1ccc(S(=O)(=O)Nc2ccc3oc(C)c(C(=O)OCCOC)c3c2)cc1 | -10% | 12% | 13% | 1% | -30% | ?
CC(/C=N/Nc1nc2ccccc2[nH]1)=C\c1ccccc1 | . | 7.9µM* | ? | . | . | .
Cc1ccc(NC(=O)CSc2ccc(-c3ccccn3)nn2)cc1F | -18% | -18% | -10% | -22% | 15µM* | -47%
CC(=O)NC(C)c1ccc(Oc2ccc(OC(C)C)cc2)cc1 (centres undefined) | -9% | . | . | . | . | .
FC(F)(F)c1cccc(Nc2nc3nonc3nc2Nc2ccc(Cl)cc2)c1 | 10µM* | ? | 13µM* | 8.9µM* | ? | 5.6µM*
COc1ccc(C(=O)Nc2cc(-c3nc4ccccc4s3)ccc2OC)cc1 | ? | 4% | -8% | ? | 16µM* | ?
CCc1ccccc1Nc1nn2c(=O)c3ccc(C(=O)NCc4ccccc4OC)cc3nc2s1 | -5% | 7% | -13% | -4% | -1% | -20%
CCc1c(O)cc(O)c(C(=O)c2ccc(OCCN3CCOCC3)c(OC)c2)c1CC(=O)N(CCOC)CCOC | 14% | . | . | . | . | .
Cc1ccc(/C=C/c2onc(C)c2S(=O)(=O)N2CCC(C(=O)Nc3cc(C)ccc3C)CC2)cc1 | i | 0% | -8% | ? | 5% | -19%
CNC(=O)c1ccc2cc(C3(O)CCn4cncc43)ccc2c1 (centres undefined) | 6% | . | . | . | . | .
c1ccc2cc(OCc3nc4ccccc4[nH]3)ccc2c1 | . | 11µM* | 11µM* | . | . | .
CN(C)c1ccc(C2C=C(c3ccccc3)Nc3nnnn32)cc1 (centres undefined) | 5% | ? | 7.9µM* | -2% | ? | ?
COc1cc2nc(Nc3ccc(C)c(C)c3)nc(N)c2cc1OC | ? | ? | 32µM* | ? | ? | ?
SMILES | OvCa metastasis | p53null 32C kill | p53null 39C tox | S16 viability | pS6 MEF inh | PMP22 txn
CCc1ccc(S(=O)(=O)Nc2cccc(-c3ccc(N4CCC(C)CC4)nn3)c2)s1 | 4% | 10µM* | 13µM* | . | 3% | .
CCOC(=O)CSc1nc2ccc(NC(=O)c3ccc(C)cc3)cc2s1 | -6% | 10µM* | ? | 4% | -4% | 3%
Cc1ccc(-c2ncn(-c3ccc(Nc4nccc(-c5cccc(N6CCOCC6)c5)n4)cc3)n2)cn1 | -16% | . | . | . | . | .
CCOc1ccc(C(=O)Nc2ccc(C(=O)OCc3cc(=O)n4c(C)csc4n3)cc2)cc1 | i | ? | 13µM* | -23% | 4% | ?
CCNC(=O)Nc1ccc(-c2nc3c(c(N4CCOC[C@H]4C)n2)CCN(C2COC2)C3)cc1 | -5% | . | . | . | . | .
COc1cccc(-c2nnc(-c3ccc(C)o3)o2)c1 | . | 13µM* | 13µM* | . | . | .
COc1cc(/C=N/O)ccc1OCc1ccc(C(=O)O)cc1 | . | 13µM* | 8.9µM* | . | . | .
C[C@@H]1CCN(C(=O)CC#N)C[C@H]1N(C)c1ncnc2[nH]ccc12 | -29% | . | . | . | . | .
O=C(Nc1nnc(SCC(=O)N2CCCc3ccccc32)s1)c1ccccc1 | . | 7.9µM* | . | . | . | .
COC(=O)N[C@H](C(=O)N1CCC[C@@H]1c1ncc(-c2ccc(-c3ccc(-c4cnc([C@@H]5CCCN5C(=O)[C@@H](NC(=O)OC)C(C)C)[nH]4)cc3)cc2)[nH]1)C(C)C | -8% | . | . | . | . | .
O=C(O)[C@H]1O[C@H](Oc2cc3oc(-c4ccccc4)cc(=O)c3c(O)c2O)[C@H](O)[C@@H](O)[C@H]1O | 3% | . | . | . | . | .
CC(C)c1ccc(C(=O)CC2(O)C(=O)N(CCc3ccccc3)c3ccc(Cl)cc32)cc1 (centres undefined) | -16% | 68% | 13µM* | 24% | -26% | ?
O=C(NCCc1ccc(Cl)cc1)C(=O)NCC(c1ccco1)S(=O)(=O)c1ccc(Cl)cc1 (centres undefined) | -7% | -7% | 10% | ? | 1.2µM* | ?
COc1ccc(CCN2CCC(CNC(=O)c3cnn(-c4cccc(Cl)c4)c3C3CCN(C(=O)OC(C)(C)C)CC3)CC2)cc1 | ? | 4% | 20µM* | ? | ? | ?
O=C(CSc1nnc(-c2ccc(Cl)cc2)o1)c1ccc([N+](=O)[O-])cc1 | i | 4% | 11% | 25% | -8% | ?
Cn1cc(CN(C(=O)Nc2ccc(Cl)c(Cl)c2)C2CCCCC2)c2ccccc21 | i | 4% | 8% | 20% | -9% | -85%
